Screening results (PubChem BioAssay)
This is a sample that favours compounds with a hit; in the whole collection about 2.3% have one here.
Nrf2 activator: activates Nrf2 signaling | AREc32 ARE-luciferase reporter (MCF7-derived line), luminescence, 24 h | Potency, µM (top dose mostly 46.1 µM), for inactives: top-dose activation, usual class: activators | 0.31% of 410,000 active | AID 624171; also: potency is read from the fitted curve at half-maximal effect; % of control where 0% means no effect; nearly all actives have a fitted effect of over 65% in size
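AREc32_Fluc, 1000 cells/well, OPTI-MEM + 5% FBS, o/n 37 deg C 5% CO2; 23 nL cpd by pin tool, 24 hr; Steady-Glo 30 min RT, luminescence.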
A549 tox-1: kills or reduces viability of A549 cells in Nrf2 counter-screen | A549 ARE-Fluc cells, CellTiter-Fluor viability, 18-24 h | Potency, µM (series often up to 46 µM), for inactives: at the top dose activity change, negative = cytotoxicity, most hits filed as inhibitors | 0.16% of 390,000 active | AID 504648; also: potency is read from the fitted curve at half-maximal effect; % is scaled to controls: 0 for no effect and ±100 for the full control effect
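A549 ARE-Fluc cells in 5% FBS OPTI-MEM, 5000 cells/well, rested 2 h then exposed to compounds in concentration-response for 18-24 h at 37 °C. Viability by CellTiter-Fluor fluorescence (Ex 405/Em 525) after 30 min; luciferase luminescence (BugLite, 15 min, RT) read afterwards.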
IL-2 act: IL-2 activation | IL-2 activation reporter assay, cell-based qHTS; stimulated with anti-CD3/CD4/CD28 beads; in transgenic mouse T cells | activation, % (series mostly up to about 46 µM) | 0.065% of 360,000 active | AID 652025; in the data active = activation above about 50%; inconclusive = mostly about 30% to 49%; also: 0% is about no effect
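Unstimulated transgenic mouse T cells preincubated 60 min with compound, then stimulated with anti-CD3/anti-CD4-coated beads plus anti-CD28 for 18 h at 37 degrees C. IL-2 response read as EGFP and DsRed fluorescence by plate cytometry.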
Nrf2 inh: inhibitors of Nrf2 signaling; A549 ARE-Fluc reporter, luciferase luminescence, 18-24 h; Potency, µM (titrated, usually from 46 µM), for the others: at the top dose activity change, negative = inhibition, actives largely listed as inhibitors; 2.1% of 360,000 active; also: potency is read from the fitted curve at half-maximal effect; % is scaled to controls: 0 for no effect and ±100 for the full control effect; nearly all actives have a fitted effect of over 60% in size
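A549 ARE_Fluc cells, 5000/well, 5% FBS OPTI-MEM; compounds in dose-response, 18-24 h at 37 °C/5% CO2; CellTiter-Fluor viability read (Ex 405/Em 525), then BugLite luciferase luminescence = Nrf2 activity.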
FLuc counter 3: firefly luciferase inhibition, Nrf2 hit validation | purified firefly luciferase, luminescence inhibition | 4% of 1,400 active | Potency, µM (doses to about 57.5 µM), for the others: at the highest dose activity change, negative = inhibition, usual class: inhibitors | shares compounds with Nrf2 inh; also: potency is read from the fitted curve at half-maximal effect; % is scaled to controls: 0 for no effect and ±100 for the full control effect; nearly all actives have a fitted effect of over 65% in size
Target sequence (P08659 whole entry, looked up): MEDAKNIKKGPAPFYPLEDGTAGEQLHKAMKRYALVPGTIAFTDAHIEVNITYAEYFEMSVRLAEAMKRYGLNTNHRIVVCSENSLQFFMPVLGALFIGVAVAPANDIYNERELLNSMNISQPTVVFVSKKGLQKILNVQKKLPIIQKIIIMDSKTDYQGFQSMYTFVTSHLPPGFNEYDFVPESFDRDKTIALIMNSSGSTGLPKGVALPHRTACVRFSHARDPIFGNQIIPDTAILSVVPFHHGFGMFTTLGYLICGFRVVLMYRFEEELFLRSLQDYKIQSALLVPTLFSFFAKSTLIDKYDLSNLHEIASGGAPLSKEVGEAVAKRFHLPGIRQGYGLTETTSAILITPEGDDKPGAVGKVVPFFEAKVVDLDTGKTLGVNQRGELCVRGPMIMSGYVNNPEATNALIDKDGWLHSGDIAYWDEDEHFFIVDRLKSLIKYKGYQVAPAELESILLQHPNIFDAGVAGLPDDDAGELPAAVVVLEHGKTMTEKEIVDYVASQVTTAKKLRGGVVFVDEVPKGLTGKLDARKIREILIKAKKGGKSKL
A549 tox-2: A549 cytotoxicity, Nrf2 inhibitor counterscreen. shares compounds with Nrf2 inh. A549 ARE-Fluc cells, cytotoxicity counterscreen. Potency, µM (highest dose often 46.1 µM), inactives show at the top dose activity change, negative = cytotoxicity, usual class: inhibitors. 2% of 1,400 active. AID 720523;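 also: potency is read from the fitted curve at half-maximal effect; cells exposed to compounds for 18 to 24 hours; % is scaled to controls: 0 for no effect and ±100 for the full control effect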
Nrf2 ARE inh: reduces Nrf2 ARE reporter signal in A549 cells | shares compounds with Nrf2 inh | A549 ARE-firefly luciferase reporter, luminescence | Potency, µM (top dose mostly 46.1 µM), for the others: at the top dose activity change, negative = inhibition, actives largely listed as inhibitors | 74% of 1,400 active | AID 720524; also: potency is read from the fitted curve at half-maximal effect; % is scaled to controls: 0 for no effect and ±100 for the full control effect; nearly all actives have a fitted effect of over 65% in size
The depositor's hits bear a star; ? = inconclusive; . = no result shown. Unless noted, calls follow the shape of the dose curve; as a rule, active = well fitted curve in the direction sought with a large enough effect; inconclusive = small, poorly fitted or top-dose-only effect, or another doubt; inactive = no such curve, though single readings can be large; an effect the other way counts as inactive or inconclusive.

SMILES	Nrf2 activator	A549 tox-1	IL-2 act	Nrf2 inh	FLuc counter 3	A549 tox-2	Nrf2 ARE inh
CCN(CC)c1ccc(/C=C/c2ccncc2)cc1	.	.	.	.	-14%	6.5µM*	1.5µM*
Nc1ncnc2c(C3OC(CO)C(O)C3O)c[nH]c12 (stereo not given)	0%	?	-3	0.23µM*	2%	?	0.1µM*
CN(Cc1cnc2nc(N)nc(N)c2n1)c1ccc(C(=O)NC(CCC(=O)O)C(=O)O)cc1 (stereo not given)	0%	-9%	0	0.29µM*	-17%	-9%	1.5µM*
C/C(=N\NC(=O)c1ccc(Cl)c(Cl)c1)c1ccccn1	0%	?	2	2.3µM*	?	-23%	.
COc1ccc([N+](=O)[O-])cc1NS(=O)(=O)c1ccc(C)cc1	-1%	1%	-3	-2%	.	.	.
C[C@@H]1C[C@H]2[C@@H]3CCC4=CC(=O)C=C[C@]4(C)[C@@]3(F)C(O)C[C@]2(C)[C@@]1(O)C(=O)CO (stereo not given in full)	.	-1%	.	0.0052µM*	0%	-3%	0.0065µM*
COc1ccc(CN(Cc2ccccc2)C(=O)c2ccccc2O)cc1COc1ccc(NC(C)=O)cc1	.	-1%	.	21%	.	.	.
CCSc1nc2n(n1)C(c1ccc(C(=O)O)cc1)C(C(=O)Nc1ccccc1C)=C(C)N2 (stereo not given)	-2%	8%	.	.	.	.	.
c1ccc(-c2csc3ncnc(NCC4COc5ccccc5O4)c23)cc1 (stereo not given)	8%	1%	-1	1.6µM*	-9%	0%	1.2µM*
CCOc1ccc(C(=O)Nc2ccc(-c3nnc4n3CCCCC4)cc2)cc1OCC	0%	6%	.	-19%	.	.	.
COc1ccc(S(=O)(=O)c2nnn(-c3ccc(C(C)C)cc3)c2C)cc1	0%	-20%	.	9.2µM*	-1%	-1%	5.2µM*
CC(/C=N/n1c(-c2ccc(C)cc2)n[nH]c1=S)=C\c1ccco1	?	16%	0	13%	.	.	.
C[C@@H](NC(=O)c1[nH]cnc1C(=O)Nc1ccc(Cl)cc1)c1ccccc1	-6%	18µM*	0	5.8µM*	.	.	.
COc1cccc(CNC(=O)c2sc3ncccc3c2-n2c(C)ccc2C)c1OC	1%	-14%	.	.	.	.	.
CCC(Cn1nnc2ccccc2c1=O)NC(=O)Nc1cccc(Cl)c1 (stereo not given)	-1%	-9%	.	9%	.	.	.
Cc1cccc(-n2ncc3c2CCCC3NC(=O)C2(C(N)=O)CC2)c1C (stereo not given)	-1%	-8%	-2	2.3µM*	-2%	-5%	3.7µM*
Cc1nc(Nc2ccc(Cl)cc2)cc(-c2ccccc2)n1	0%	-1%	.	21%	.	.	.
O=S(=O)(NCCN1CCN(S(=O)(=O)c2ccccc2F)CC1)c1ccccc1F	0%	0%	0	-4%	.	.	.
COc1ccc(CNC(=O)Cc2nn(C)c(=O)c3ccccc23)cc1	4%	-20%	0	5.8µM*	-14%	0%	4.6µM*
CC(=O)c1c(C)[nH]c(C(=O)OCC(=O)Nc2ccccc2Cl)c1C	5%	-12%	-7	5.8µM*	-24%	-4%	5.8µM*
NC1=NC(=O)/C(=C/c2ccccc2OCC(=O)Nc2ccc(F)cc2)S1	4%	-1%	0	2%	.	.	.
O=C(Nc1nnc(-c2ccccc2)s1)C1CCCN(C(=O)c2ccoc2)C1 (stereo not given)	.	0%	.	3%	.	.	.
CCOc1ccc(OCc2ccc(C(=O)NN=Cc3ccc[nH]3)cc2)cc1	3%	?	1	1.8µM*	-10%	?	1.8µM*
